Screens as filed in PubChem BioAssay.
Hits are enriched below; roughly 6% of the tested compounds scored in any of these assays.
D1 ag – Allosteric Agonists of the Human D1 Dopamine Receptor: qHTS; activation, % at 2 µM; 360,000 compounds, 1% hits; HEK293 T-REx D1 cells, calcium flux, agonist mode; in the data active = activation above about 30%; also: 0% is about no effect
Target sequence (P21728 whole entry, looked up): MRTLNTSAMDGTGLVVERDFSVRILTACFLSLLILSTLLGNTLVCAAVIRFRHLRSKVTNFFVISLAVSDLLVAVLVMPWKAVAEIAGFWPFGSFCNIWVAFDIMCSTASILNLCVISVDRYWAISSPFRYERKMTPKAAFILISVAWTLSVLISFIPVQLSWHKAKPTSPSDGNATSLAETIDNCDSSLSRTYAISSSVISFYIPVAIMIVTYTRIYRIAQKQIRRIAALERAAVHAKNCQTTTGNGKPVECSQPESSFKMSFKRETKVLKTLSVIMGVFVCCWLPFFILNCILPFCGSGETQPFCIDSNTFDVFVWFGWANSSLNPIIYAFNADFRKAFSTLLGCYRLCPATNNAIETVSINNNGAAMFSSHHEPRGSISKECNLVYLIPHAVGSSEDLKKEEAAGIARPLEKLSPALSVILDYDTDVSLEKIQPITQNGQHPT
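Agonism was scored from calcium flux recorded over 180 s (1 read/s) after pintool compound addition, following a 10-cycle baseline. Cells were inducible force-coupled HEK293 TREx D1, plated overnight at 30 C and loaded with no-wash calcium dye.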
D3 antag – qHTS of D3 Dopamine Receptor Antagonist: qHTS; D3R cells, DiscoveRx beta-arrestin luminescence, antagonist mode; hits give low values; max response, negative = inhibition, %; 360,000 compounds, 2.5% hits; AID 652054, 2013; in the data active = max response below about -50%; inconclusive = no clear call, values can overlap the other calls; also: % is scaled to controls: 0 for no effect and ±100 for the full control effect
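Cells expressing the human receptor were seeded at 1500 cells/well, incubated overnight at 37 degrees C in 5% CO2, then exposed to library compounds with dopamine controls for 90 minutes at 37 degrees C before luminescent detection.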
D1 antag – Antagonist of Human D 1 Dopamine Receptor: qHTS; HEK293 TREx D1 cells, calcium flux, dopamine EC80; hits give low values; activity change, negative = inhibition, % at 10 µM; 360,000 compounds, 3.2% hits; D(1A) dopamine receptor (Homo sapiens), P21728; in the data active = activity change below about -30%; also: % is scaled to controls: 0 for no effect and ±100 for the full control effect
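Kinetic fluorescence of a calcium dye serves as the read-out. D1-expressing Hek293 Trex cells, induced overnight at 30 C, are exposed to compound for 180 s before an EC80 dopamine addition, then read 180 s further.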
D3 ag – qHTS of D3 Dopamine Receptor Agonist: qHTS; D(3) dopamine receptor (Homo sapiens), P35462; D3R DiscoveRx beta-arrestin cells, luminescence, 90 min; max activation, %; 410,000 compounds, 0.58% hits; in the data active = max activation above about 30%; also: 0% is about no effect
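Agonist-mode cell screen: cells plated at 1500/well and incubated overnight at 37 °C, then exposed to library compounds for 90 min at 37 °C. Detection reagent was added for 30–60 min at room temperature, and luminescence was read.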
D1 PAM – Potentiators of Human D1 Dopamine Receptor: qHTS; D(1A) dopamine receptor (Homo sapiens), P21728; HEK293 TREx D1 cells, calcium flux, dopamine EC20 potentiation; potentiation, % at 10 µM; 360,000 compounds, 0.036% hits; in the data active = potentiation above about 30%; also: 0% is about no effect
* marks the source's active call; other numbers are inactive results; u = inconclusive; x = no result given; ! = not confirmed by another sample.

SMILES	D1 ag	D3 antag	D1 antag	D3 ag	D1 PAM
CN(c1ccc(OCC(=O)OCC(=O)Nc2ccccc2F)cc1)S(=O)(=O)c1cccs1	36.3*	9.5	-40.1*	6.2	-6.5
Cc1ccc(S(=O)(=O)N2CC3C(=O)C[C@@H](c4ccccc4)N(S(=O)(=O)c4cccc(Cl)c4)C3CC2c2ccccc2)cc1 (stereo partly drawn)	x	-15.4	x	-5.7	x
CCc1ccc(O)c(C(=O)c2cnc3cc(-c4ccc(C)cc4)nn3c2)c1	-0.7	x	-8.6	8.7	-4.7
CCNC(=O)C[C@@H]1CC[C@@H]2NC[C@@H](O)COC[C@H]2O1	x	2.0	x	2.6	x
Fc1ccc(-n2cc(-c3ccccc3)c3c(N4CCOCC4)ncnc32)cc1	2.4	u	-9.2	-11.2	4.2
CC[n+]1c(/C=C/C=C/N(C(C)=O)c2ccccc2)sc2cc(OC)ccc21	56.3*	-24.2	-6.5	3.9	-7.0
CN(C)c1ccc(Cc2cc3c(O)ccc(O)c3cc(Cc3ccc(N(C)C)cc3)c2=O)cc1	x	-51.1*	x	-1.8	x
S=C(NCc1ccco1)Nc1ccc(Cl)cc1	21.1	1.0	-31.0*	1.2	-5.4
COCC(=O)Nc1ccc(N2CCCC2)c(S(=O)(=O)Nc2ccccc2OC)c1	-0.6	-16.5	-31.2*	-5.2	9.3
O=C(CSc1nc2cc(S(=O)(=O)N3CCOCC3)ccc2o1)Nc1c(F)cccc1F	5.8	-11.3	-31.6*	-11.7	-2.6
CCOC(=O)N1CCc2c(sc3c2c(=O)n(Cc2ccccc2)c(=O)n3Cc2cc(C)ccc2C)C1	0.7	x	4.2	4.5	-2.6
O=C(CC1C(=O)NCCN1Cc1cccc(F)c1)NCCCN1CCCC1=O (stereo not drawn)	-0.6	12.2	-0.7	3.3	-9.1
Cn1nnc(NC(=S)NC(=O)c2cc3ccccc3o2)n1	1.0	-2.1	0.7	-16.7	-5.5
Cc1occc1-c1nnc(SCC(=O)NC2CCCCC2C)o1 (stereo not drawn)	5.2	-14.5	-17.4	-6.4	-8.8
CCOc1ccccc1C(=O)NC1CC2CCCC(C1)N2Cc1ccc(C)cc1 (stereo not drawn)	2.7	-80.3*	-50.8*	-11.9	-12.1
COc1cccc(CN(C(=O)c2oc3cc(C)ccc3c2C)C2CCS(=O)(=O)C2)c1 (stereo not drawn)	2.1	x	4.5	-18.0	1.4
CCOC(=O)C(CN1CCCC1)c1ccccc1 (stereo not drawn)	0.5	-0.5	-3.5	-29.7	-1.7
Cc1ccc(Cl)cc1N1CCN(C(=O)c2cc(S(=O)(=O)N3CCCC3)c[nH]2)CC1	3.9	x	3.6	-11.8	-6.0
COc1ccc(C)cc1-n1nnnc1SCC1CCCCO1 (stereo not drawn)	18.1	-6.8	-35.9*	-10.1	-4.8
N#C/C(=C\c1ccc(Cl)cc1Cl)c1nc(-c2cccc(Cl)c2)cs1	3.6	x	11.9	-4.1	0.1
CC(NC(=O)c1c(N)[nH]c(C(=O)c2ccccc2)c1-c1ccccc1Br)c1cccc2ccccc12 (stereo not drawn)	x	16.9	x	4.6	x
COc1cc(/C=C2\SC(=O)N(c3cccc(Cl)c3)C2=O)cc([N+](=O)[O-])c1O	0.6	-61.8*	-26.8	-28.9	-9.0
Cc1cc2oc(=O)cc(CN3CCC(C)CC3)c2cc1C	-0.1	-71.5*	-14.1	-12.2	0.6
Cc1ccccc1OCC(=O)Nc1ccccc1C(=O)OCc1cc(=O)n2nc(C3CC3)sc2n1	-1.4	x	10.3	3.7	1.1
CC(=O)Nc1ccc(Nc2c(CCC(C)C)c(C)c(C#N)c3nc4ccccc4n23)cc1	-0.8	x	16.3	-13.3	-1.1
SMILES	D1 ag	D3 antag	D1 antag	D3 ag	D1 PAM
COc1ccc2oc(=O)cc(CN3CCN(Cc4ccccc4)CC3)c2c1	1.3	-54.0*	-9.4	-45.3	0.1
CCC1=Nc2cc(C(=O)NCCN3CCCC3)ccc2Sc2ccccc21	16.3	2.5	-30.4*	-0.2	-7.8
COc1ccccc1C(=O)Nc1ccc(S(=O)(=O)NC2=NCCCCC2)cc1	2.6	-0.4	-57.9*	-6.1	-11.9
O=C(NNC(=O)c1ccc2ncccc2c1)c1ccc(Cl)cc1	-1.0	6.6	-13.2	2.2	-5.1
COc1ccc(Cl)cc1-c1n[nH]c(=S)n1C1CCCCC1	-0.2	-59.8*	-11.2	-2.0	-5.1
O=[N+]([O-])c1ccc(-[n+]2ccc3ccccc3c2)c([N+](=O)[O-])c1	2.2	-105.7*	-12.4	-46.3	-7.6
CNC(=S)N(CCc1c(C)[nH]c2ccc(C)cc12)Cc1ccc(OC)c(OC)c1	-2.4	2.8	14.4	-0.9	-4.2
Cc1cc(Sc2nc(N)ncc2[N+](=O)[O-])ncn1	-1.9	-60.2*	30.6	-7.4	-3.2
COC(=O)C1=C(C)Nc2nc(-c3ccccc3)nn2C1c1ccc(C)o1 (stereo not drawn)	1.8	-11.8	-57.1*	3.3	-9.9
COc1ccc(OCC(O)CNC(C)c2ccccc2)cc1 (stereo not drawn)	17.9	3.5	-4.0	-3.2	0.7
COc1ccc2c(c1)/C(=C\c1cccc(/C=C3/C(=O)Nc4ccc(OC)cc43)n1)C(=O)N2	x	-53.0*	x	-18.2	x
COc1ccc(N2CCN(C(=O)C3Cc4ccccc4N3C(C)=O)CC2)cc1 (stereo not drawn)	0.3	x	-3.8	-9.4	-0.5
CCc1ccccc1NC(=O)c1nnn(-c2ccc(F)cc2)c1C	4.0	x	-17.8	7.9	-1.4
CCC1CN(C(=O)N2CCC(C(=O)NCc3ccccc3F)CC2)c2ccccc2O1 (stereo not drawn)	2.0	x	-9.0	6.9	-5.2
COc1ccccc1C(=O)NNC(=O)C(=O)NCc1ccccc1	-0.4	0.2	2.4	9.9	-3.5
Cc1cccc(-c2cc(C(=O)O)c3c(-c4ccc(F)cc4)[nH]nc3n2)c1	5.4	x	-6.5	-10.1	-1.2
CC1CCC(NC(=O)CN(C)S(=O)(=O)c2ccc3c(c2)CCC(=O)N3)CC1 (stereo not drawn)	3.3	5.7	-30.5*	2.8	-2.4
O=C(c1ccc2c(Cl)c3c(nc2c1)CCCC3)N1CCN(c2ccccc2F)CC1	3.4	x	5.5	2.0	1.4
Oc1ccc(Cl)c2cccnc12	x	-59.1*	x	-17.1	x
Cc1cccc(C(=O)Nc2ccc3oc(-c4ccncc4)nc3c2)c1	4.6	x	-23.0	14.8	-1.1
COc1ccc(CNC(=O)c2cc3sccc3n2Cc2ccc(C)cc2)cc1	3.6	x	11.8	-11.2	-0.9
Fc1ccc(CN2CCCCCCC2)cc1F	4.2	-65.0*	1.0	2.3	4.9
COc1ccc2c(c1)OC(C)(C)C(c1ccccc1)C2c1ccc(OCCN2CCCC2)cc1 (stereo not drawn)	x	x	x	-16.3	x
